The sequences below were run against OSR1 (assay: pooled miR-30 sensor sort-seq; sequence = guide strand). Details: shRNA.
Note: reference of the scale not given here.

Q: For TTGGAGTGAATATATCTGTGGT, which sensor-assay potency score (higher = more potent) is on record?
A: 0.0172

Q: TTTGGAGTGAATATATCTGTGG was tested. Which sensor-assay potency score (higher = more potent) did it give?
A: -0.758

Q: With TAGGTTGTAGGACTTGGTGAAG as the sequence, how does the sensor-assay potency score (higher = more potent) read?
A: -1.09

What follows are sequences tested against OTOL1 in the same assay as above. Details: shRNA.

Q: How did the sensor-assay potency score (higher = more potent) turn out when TTCCATTCCACTGTCTCCTTTG was run?
A: -0.205

Q: TTGTCCTTTCACTCCTCCCAAA was tested. Which sensor-assay potency score (higher = more potent) did it give?
A: -1.46

Q: With TGAACTGCTTCTTATTCTGGGC as the sequence, how does the sensor-assay potency score (higher = more potent) read?
A: -0.752

Q: Which sensor-assay potency score (higher = more potent) does the source give for TTTCTCTGGACTTGAACTGCTT here?
A: -0.0808

Q: With TAGGAAAAAACATATGTCCCAG as the sequence, how does the sensor-assay potency score (higher = more potent) read?
A: -0.389

Q: With TAGAGCAGTTAAACTTCCCAGT as the sequence, how does the sensor-assay potency score (higher = more potent) read?
A: -0.7

Q: How did the sensor-assay potency score (higher = more potent) turn out when TCTTTTGACACCTCAAGCCAGA was run?
A: -0.531

Q: How did the sensor-assay potency score (higher = more potent) turn out when TTGCTATTGTGTTCATACCAGC was run?
A: -1.39

Q: For TTTGGTAATTGGTTCTGCCATT, which sensor-assay potency score (higher = more potent) is on record?
A: -0.925

Q: How did the sensor-assay potency score (higher = more potent) turn out when TTCTCTGGACTTGAACTGCTTC was run?
A: -0.336

Q: With TTGAACTGCTTCTTATTCTGGG as the sequence, how does the sensor-assay potency score (higher = more potent) read?
A: 0.431

Q: With TTGGTCATTATAGAGAATCTTT as the sequence, how does the sensor-assay potency score (higher = more potent) read?
A: -0.546

From the OligoGym collection
